Where “and” joins values, the source holds several entries; their conditions need not be identical. Equal entries are not always repeated. Records with an inconclusive call do not appear. Where a call stands in place of a potency, no number is given. Some structures have more than one record in an assay (separate samples or runs), and their calls can disagree. Calls of active or inactive are those of the source. Unless noted, calls follow the shape of the dose curve; as a rule, active = well fitted curve in the direction sought with a large enough effect in the repeat runs; inconclusive = weak or mixed curves; inactive = no such curve, though single readings can be large; an effect the other way counts as inactive or inconclusive.
Key:
[1] = A CellTox Green Cytotoxicity Assay to monitor cytotoxicity in HepG2 cells - 8 hour (AID 1224890); details: CellTox Green fluorescence; series mostly up to 76.8 µM; also: nearly all actives have a fitted effect of over 45% in size; also: potency is read from the fitted curve at half-maximal effect
Summary of the method: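 Cytotoxicity was tracked as dead-cell DNA fluorescence in HepG2 cells treated with test compounds at 37 C; each time-point value comes from one kinetic series spanning 0, 8, 16, 24, 32 and 40 h.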

[2] = qHTS assay to identify small molecule antagonists of the estrogen receptor alpha (ER-alpha) signaling pathway using the BG1 cell line in the presence of 0.1 nM 17-beta-estradiol - cell viability counter screen (AID 1259241); details: VM7Luc4E2 (BG1) viability, CellTiter-Fluor protease, 22 h, 0.1 nM estradiol agonist added; series mostly up to 92.4 µM; also: nearly all actives have a fitted effect of over 40% in size; also: potency is read from the fitted curve at half-maximal effect
Summary of the method: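 Cytotoxicity counter-screen: live-cell protease activity measured by fluorescence (30 min reagent step) in the same wells. Cells were VM7Luc4E2 with endogenous ER-alpha and ERE-driven luciferase, treated 22 hr at 37C alongside 0.1 nM 17beta-estradiol final.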

[3] = qHTS assay to identify small molecule agonists of the sonic hedgehog signaling (Shh) pathway (AID 1259368; calls by dose curve;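 also: NIH/3T3-derived 3T3Gli1-Luc cells carrying a stable Gli1-driven firefly luciferase reporter; nearly all actives have a fitted effect of over 15% in size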); details: NIH/3T3 Gli1-Luc reporter, luciferase, 24 h; series mostly up to 92.4 µM
Summary of the method: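 Following a 24 hr incubation with DMSO-dissolved compounds at 37 C, 5% CO2, Gli1-Luc NIH/3T3-derived cells received luciferase reagent for 30 min at room temperature prior to luminescence measurement.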

[4] = qHTS assay to identify small molecule agonists of the androgen receptor (AR) signaling pathway in the presence of an antagonist - cell viability counter screen (AID 1259379); details: MDA-kb2 viability, CellTiter-Fluor, 16 h; series mostly up to 92.4 µM; also: nearly all actives have a fitted effect of over 25% in size; also: potency is read from the fitted curve at half-maximal effect
Summary of the method: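 Each compound was tested at 15 concentrations on MDA-kb2 cells in the presence of 3.0uM nilutamide. Viability was measured by CellTiter-Fluor fluorescence after a 16 hr incubation at 37C in a CO2-free atmosphere.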

[5] = qHTS assay to identify small molecule antagonists of the estrogen receptor beta (ER-beta) signaling pathway - cell viability counter screen (AID 1259382); details: ER-beta-UAS-bla HEK293T viability, CellTiter-Glo luminescence, 16 h; series mostly up to 92.4 µM; also: nearly all actives have a fitted effect of over 55% in size; also: potency is read from the fitted curve at half-maximal effect
Summary of the method: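 CellTiter-Glo ATP luminescence measured after the LiveBLAzer read in the same wells; ER-beta-UAS-bla HEK293T cells, 16 hr compound treatment with 1nM 17-beta-estradiol agonist at 37C, 5% CO2.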

[6] = target: Estrogen receptor (Homo sapiens) (UniProt P03372); test: qHTS assay to identify small molecule agonists of the estrogen receptor alpha (ER-alpha) signaling pathway in the presence of an antagonist (AID 1259383; calls by dose curve; also: top concentration of the series differs between compounds; nearly all actives have a fitted effect of over 15% in size); details: VM7Luc4E2 cells, ERE-luciferase, +ICI-182,780, 22 h; series mostly up to 92.4 µM
Chain of Estrogen receptor (Homo sapiens) (P03372 whole entry, looked up): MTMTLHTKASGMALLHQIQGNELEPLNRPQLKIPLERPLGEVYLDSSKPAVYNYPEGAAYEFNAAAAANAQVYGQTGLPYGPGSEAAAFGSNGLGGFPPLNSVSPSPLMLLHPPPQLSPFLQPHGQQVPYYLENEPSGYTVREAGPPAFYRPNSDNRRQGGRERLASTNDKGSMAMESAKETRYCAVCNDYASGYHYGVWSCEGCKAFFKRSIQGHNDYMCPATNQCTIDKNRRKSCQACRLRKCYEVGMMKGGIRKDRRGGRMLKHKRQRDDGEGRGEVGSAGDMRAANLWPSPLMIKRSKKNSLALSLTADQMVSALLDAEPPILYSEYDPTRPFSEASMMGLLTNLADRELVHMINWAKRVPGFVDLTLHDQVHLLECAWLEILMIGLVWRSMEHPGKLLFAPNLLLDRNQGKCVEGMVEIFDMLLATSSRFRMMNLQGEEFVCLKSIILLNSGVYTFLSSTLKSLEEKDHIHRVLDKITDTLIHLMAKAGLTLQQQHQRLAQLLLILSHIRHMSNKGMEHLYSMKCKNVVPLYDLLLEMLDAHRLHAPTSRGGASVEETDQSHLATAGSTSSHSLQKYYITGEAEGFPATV
Summary of the method: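 Luminescent ERE-luciferase reporter, VM7Luc4E2 cells (endogenous ER-alpha); 10.0nM ICI-182,780 final; 15-point compound titration; 22hr at 37C; ONE-Glo, 30min RT.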

[7] = qHTS assay to identify small molecule agonists or antagonists of the thyroid stimulating hormone receptor (TSHR) signaling pathway - wild type cell line counter screen (AID 1259384; calls by dose curve); details: HEK293 wild type, cAMP HTRF counter-screen, stronger effect = higher value; series mostly up to 92.4 µM
Summary of the method: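 Wild-type Hek293 cells, 800/well, 18 h at 37C, then compound with Ro20-1724 for 30 min RT. cAMP by HTRF (cAMP-d2/anti-cAMP cryptate), 1 h RT, fluorescence read. 15 concentrations, triplicates.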

[8] = target: Androgen receptor (Homo sapiens) (UniProt P10275); test: qHTS assay to identify small molecule antagonists of the androgen receptor (AR) signaling pathway using the MDA cell line in the presence of 0.5 nM R1881 (AID 1259243); details: MDA-kb2 MMTV-luciferase, R1881 0.5 nM, 16 h; series mostly up to 92.4 µM; also: nearly all actives have a fitted effect of over 50% in size
Chain of Androgen receptor (Homo sapiens) (P10275 whole entry, looked up): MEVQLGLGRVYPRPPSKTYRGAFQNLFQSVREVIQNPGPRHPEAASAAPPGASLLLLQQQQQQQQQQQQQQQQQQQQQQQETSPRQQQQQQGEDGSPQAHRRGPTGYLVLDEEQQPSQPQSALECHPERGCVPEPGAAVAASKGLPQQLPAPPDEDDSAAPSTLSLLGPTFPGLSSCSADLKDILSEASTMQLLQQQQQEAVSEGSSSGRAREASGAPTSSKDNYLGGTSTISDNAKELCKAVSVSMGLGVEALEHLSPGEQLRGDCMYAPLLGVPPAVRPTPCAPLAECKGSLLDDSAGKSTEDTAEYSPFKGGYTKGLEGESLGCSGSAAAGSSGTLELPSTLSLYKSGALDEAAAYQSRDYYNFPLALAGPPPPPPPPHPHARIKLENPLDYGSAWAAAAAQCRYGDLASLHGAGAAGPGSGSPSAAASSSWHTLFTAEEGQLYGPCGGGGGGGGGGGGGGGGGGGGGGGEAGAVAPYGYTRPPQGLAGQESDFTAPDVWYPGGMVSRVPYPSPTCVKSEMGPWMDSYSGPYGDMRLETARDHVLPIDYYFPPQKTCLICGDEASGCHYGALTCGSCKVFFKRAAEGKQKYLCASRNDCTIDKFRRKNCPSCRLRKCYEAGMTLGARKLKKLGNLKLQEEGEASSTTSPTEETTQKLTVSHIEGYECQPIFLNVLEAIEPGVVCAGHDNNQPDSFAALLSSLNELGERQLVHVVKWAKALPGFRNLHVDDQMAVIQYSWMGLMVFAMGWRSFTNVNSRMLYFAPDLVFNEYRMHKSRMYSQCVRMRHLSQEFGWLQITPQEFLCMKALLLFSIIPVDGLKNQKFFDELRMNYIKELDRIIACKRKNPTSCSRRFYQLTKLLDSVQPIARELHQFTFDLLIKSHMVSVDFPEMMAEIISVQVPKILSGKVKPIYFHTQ
Summary of the method: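 Luminescence from an AR/GR-responsive MMTV-luciferase construct in MDA-kb2 breast carcinoma cells, read 30 min after ONE-Glo, following 16 hr co-treatment with compounds and 0.5 nM R1881.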

[9] = qHTS assay to identify small molecule HDAC inhibitors (AID 1259364); details: HCT-116 HDAC-Glo I/II luminescence, 2 h; series mostly up to 92.4 µM; also: potency is read from the fitted curve at half-maximal effect;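 also: wild-type HCT-116 cells with endogenous class I/II HDAC activity; nearly all actives have a fitted effect of over 45% in size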
Summary of the method: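 HCT-116 wt cells, 1,500/well, overnight attach. Compounds (DMSO) 2 h, 37 °C. HDAC-Glo I/II, 30 min RT. Luminescence.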

[10] = qHTS assay to identify small molecule HDAC inhibitors - cell viability counter screen (AID 1259365); details: HCT-116 viability, CellTiter-Glo ATP luminescence, 2 h; series mostly up to 92.4 µM; also: nearly all actives have a fitted effect of over 50% in size
Summary of the method: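 CellTiter-Glo luminescence (30 min, room temperature) reported viability after a 2 h compound exposure at 37 C. Cells: wild-type HCT-116, 1,500 per well, seeded the night before.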

[11] = qHTS assay to identify small molecule antagonists of the sonic hedgehog signaling (Shh) pathway - cell viability counter screen (AID 1259367); details: NIH/3T3 Gli1-Luc viability, CellTiter-Fluor, 24 h; series mostly up to 92.4 µM; also: nearly all actives have a fitted effect of over 55% in size; also: potency is read from the fitted curve at half-maximal effect
Summary of the method: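 Fluorescence read-out (CellTiter-Fluor, 1 hr at 37C) taken after 23 hr compound treatment of 3T3 Gli1-Luc cells stimulated with conditioned medium. Cells were seeded at 2,000 per well and pre-incubated 4 hr.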

[12] = qHTS assay to identify small molecule antagonists of the sonic hedgehog signaling (Shh) pathway (AID 1259369; calls by dose curve; also: nearly all actives have a fitted effect of over 45% in size; also: potency is read from the fitted curve at half-maximal effect); details: NIH/3T3 Gli1-Luc reporter, Shh antagonist, luminescence 24 h; series mostly up to 92.4 µM
Summary of the method: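 Read-out is luminescence from a firefly luciferase gene controlled by the Gli1 response element, in 3T3Gli1-Luc cells pre-incubated 4hr then exposed to compounds and conditioned medium for 24hr.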

[13] = target: Estrogen receptor beta (Homo sapiens) (UniProt Q92731); test: qHTS assay to identify small molecule agonists of the estrogen receptor beta (ER-beta) signaling pathway (AID 1259377; active = well fitted activation curve with a large enough effect in the signal ratio in the repeat runs, not every such curve was filed as active; the % refers to the signal ratio); details: ER-beta-UAS-bla HEK293T, beta-lactamase FRET ratio, 16 h; series mostly up to 92.4 µM
Chain of Estrogen receptor beta (Homo sapiens) (Q92731 whole entry, looked up): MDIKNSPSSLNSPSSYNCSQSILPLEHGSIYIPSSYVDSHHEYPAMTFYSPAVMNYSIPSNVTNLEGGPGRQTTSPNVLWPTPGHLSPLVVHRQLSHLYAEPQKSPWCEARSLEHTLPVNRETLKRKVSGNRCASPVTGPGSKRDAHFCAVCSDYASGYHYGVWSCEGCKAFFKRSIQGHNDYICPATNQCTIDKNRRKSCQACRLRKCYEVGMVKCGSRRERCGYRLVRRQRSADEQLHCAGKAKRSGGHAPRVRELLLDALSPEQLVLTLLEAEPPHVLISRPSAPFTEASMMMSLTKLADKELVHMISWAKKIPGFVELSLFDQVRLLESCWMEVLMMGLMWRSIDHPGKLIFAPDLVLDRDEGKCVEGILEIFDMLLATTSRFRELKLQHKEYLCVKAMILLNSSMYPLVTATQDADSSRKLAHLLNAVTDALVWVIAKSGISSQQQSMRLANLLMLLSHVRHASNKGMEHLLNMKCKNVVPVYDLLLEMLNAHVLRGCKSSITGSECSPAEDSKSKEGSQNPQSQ
Summary of the method: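 Ratiometric beta-lactamase FRET read-out came after 2 h substrate loading at room temperature. It followed 16 h compound treatment at 37C of GripTite HEK293T cells carrying a UAS-bla reporter, plated in 2% charcoal-stripped FBS medium.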

[14] = target: Estrogen receptor beta (Homo sapiens) (UniProt Q92731); test: qHTS assay to identify small molecule antagonists of the estrogen receptor beta (ER-beta) signaling pathway (AID 1259378; active = well fitted inhibition curve with a large enough effect in the signal ratio in the repeat runs, not every such curve was filed as active; the % refers to the signal ratio; also: potency is read from the fitted curve at half-maximal effect); details: ER-beta-UAS-bla HEK293T, beta-lactamase FRET ratio, 16 h; series mostly up to 92.4 µM
Summary of the method: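 ER-beta-UAS-bla HEK293T cells in 2% charcoal-stripped FBS medium treated with compound plus 1nM final 17-beta-estradiol for 16 hr at 37C. Beta-lactamase reporter read by FRET substrate fluorescence after 2 hours at room temperature.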

[15] = qHTS assay to identify small molecule agonists of the sonic hedgehog signaling (Shh) pathway - cell viability counter screen (AID 1259366); details: NIH/3T3 Gli1-Luc viability, CellTiter-Fluor, 24 h; series mostly up to 92.4 µM; also: nearly all actives have a fitted effect of over 50% in size; also: potency is read from the fitted curve at half-maximal effect
Summary of the method: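 Cytotoxicity counter screen: CellTiter-Fluor reagent added after 23 h compound exposure, then 1 h at 37C and fluorescence read. Cells were 3T3 Gli1-Luc, seeded 2,000 per well and dosed 4 h post-plating.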

[16] = qHTS assay to identify small molecule agonists of the estrogen receptor beta (ER-beta) signaling pathway - cell viability counter screen (AID 1259380); details: ER-beta-bla HEK293T viability, CellTiter-Glo luminescence, 16 h; series mostly up to 92.4 µM; also: nearly all actives have a fitted effect of over 30% in size; also: potency is read from the fitted curve at half-maximal effect
Summary of the method: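 Compounds dissolved in DMSO were pin-transferred onto ER-beta-UAS-bla HEK293T cells that had settled 6 hr, and exposure ran 16 hr at 37C. Following the reporter read, CellTiter-Glo luminescence after 30 min at room temperature indicated cytotoxicity.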

[17] = qHTS assay to identify small molecule antagonists of the androgen receptor (AR) signaling pathway using the MDA cell line in the presence of 0.5 nM R1881 - cell viability counter screen (AID 1259242); details: MDA-kb2 viability, CellTiter-Fluor protease fluorescence, 16 h; series mostly up to 92.4 µM; also: nearly all actives have a fitted effect of over 45% in size; also: potency is read from the fitted curve at half-maximal effect
Summary of the method: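 Cells seeded at 3,000/well and allowed 5 hr at 37C, 0% CO2 before compound transfer and R1881 (0.5 nM final) addition; 16 hr later, live-cell protease fluorescence indicated cytotoxicity.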

[18] = target: Estrogen receptor (Homo sapiens) (UniProt P03372); test: qHTS assay to identify small molecule antagonists of the estrogen receptor alpha (ER-alpha) signaling pathway using the BG1 cell line in the presence of 0.1 nM 17-beta-estradiol (AID 1259244); details: VM7Luc4E2 (BG1) ERE-luciferase, antagonist mode, 0.1 nM E2, 22 h; series mostly up to 92.4 µM; also: nearly all actives have a fitted effect of over 50% in size; also: potency is read from the fitted curve at half-maximal effect
Summary of the method: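 Luciferase signal from VM7Luc4E2 ERE-reporter cells, co-dosed with test compound and 0.1 nM final 17beta-estradiol for 22 h, read with ONE-Glo.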

[19] = qHTS assay to identify small molecule phospholipidosis (PLD) inducers (AID 1259344; active = well fitted curve in the direction sought with a large enough effect; an effect the other way counts as inactive or inconclusive; also: potency is read from the fitted curve at half-maximal effect); details: HepG2 phospholipidosis, LipidTOX Red imaging, 24 h; series mostly up to 38.3 µM
Summary of the method: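 Read-out is LipidTOX Red fluorescence (ex 595/em 615) imaged in HepG2 cells after 24 h compound exposure at 37 C, with Hoechst nuclear counterstain (ex 352/em 461) allowing per-cell normalisation.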

Compound | Potency [1] | Potency [2] | Potency [3] | Potency [4] | Potency [5] | Potency [6] | outcome [7] | Potency [8] | Potency [9] | Potency [10] | Potency [11] | Potency [12] | Potency [13] | Potency [14] | Potency [15] | Potency [16] | Potency [17] | Potency [18] | Potency [19]
O=[N+]([O-])c1ccc(O/N=C/c2cc(Br)c(O)c(Br)c2)c([N+](=O)[O-])c1 | inactive | 24.2 µM (active) | inactive | 48.3 µM (active) | inactive | inactive | inactive | – | – | – | – | – | – | – | – | – | – | – | –
CC(C)=CCC/C(C)=C/CC/C(C)=C/C(=O)OCC(=O)[C@@]1(O)CC[C@H]2[C@@H]3CCC4=CC(=O)C=C[C@]4(C)[C@H]3[C@@H](O)C[C@@]21C | inactive | – | inactive | 26.6 µM (active) | inactive | inactive | inactive | inactive | inactive | inactive | inactive | 8.41 µM (active) | inactive | 13.3 µM (active) | – | – | – | – | –
c1ccc2c(c1)CCc1ccccc1N2 | inactive | inactive | inactive | inactive | inactive | – | inactive | – | – | inactive | inactive | inactive | inactive | inactive | inactive | inactive | – | – | –
CC(C)COCC(CN(Cc1ccccc1)c1ccccc1)N1CCCC1 (stereo unspecified) | 23.9 µM (active) | – | inactive | 26.6 µM (active) | 21.1 µM (active) | inactive | – | – | inactive | inactive | – | 26.6 µM (active) | – | – | – | 29.8 µM (active) | 29.8 µM (active) | 29.8 µM (active) | inactive
COc1ccccc1N1CCN(CCCCNC(=O)c2ccc(-c3ccc(C(C)=O)cc3)cc2)CC1 | inactive | inactive | inactive | – | inactive | inactive | inactive | – | inactive | – | inactive | – | – | – | inactive | inactive | – | – | –
CC(C)c1nc(CN(C)C(=O)N[C@H](C(=O)N[C@@H](Cc2ccccc2)C[C@H](O)[C@H](Cc2ccccc2)NC(=O)OCc2cncs2)C(C)C)cs1 | inactive | – | inactive | inactive | 21.1 µM (active) | inactive | inactive | – | inactive | inactive | 7.5 µM (active) | inactive | – | – | – | 15 µM (active) | inactive | – | inactive and 10 µM (active)
O=C(OCC(O)CO)c1ccccc1Nc1ccnc2cc(Cl)ccc12 (stereo unspecified) | – | inactive | inactive | inactive | – | inactive | – | – | inactive | inactive | 29.8 µM (active) | 7.5 µM (active) | – | – | 29.8 µM (active) | – | inactive | – | inactive
CCOC(=O)c1ccc(O)c(O)c1 | – | inactive | – | inactive | inactive | inactive | – | – | inactive | inactive | inactive | 29.8 µM (active) | – | – | inactive | inactive | inactive | inactive | –
COC(=O)c1nc(Cl)c(Cl)nc1N | – | inactive | inactive | 29.8 µM (active) | – | inactive | inactive | – | – | inactive | 5.31 µM (active) | 0.75 µM (active) | – | – | 10.6 µM (active) | 29.8 µM (active) | – | – | –
O=C1c2ccccc2C(=O)C1c1nc2ccccc2c(Br)c1O | – | inactive | inactive | – | inactive | – | inactive | – | 27.3 µM (active) | inactive | inactive | inactive | – | – | inactive | inactive | – | – | –
CN(C(=O)CN(CCO)CC(=O)N(C)C(C)(C)Cc1ccccc1)C(C)(C)Cc1ccccc1 | – | inactive | inactive | inactive | inactive | – | – | – | inactive | inactive | – | – | inactive | inactive | – | inactive | – | – | inactive
CN1C[C@H](C(=O)N[C@]2(C)O[C@@]3(O)[C@@H]4CCCN4C(=O)[C@H](Cc4ccccc4)N3C2=O)C[C@@H]2c3cccc4[nH]cc(c34)C[C@H]21 | inactive | – | inactive | – | – | inactive | inactive | – | inactive | inactive | inactive | inactive | inactive | – | – | – | inactive | – | –

— PubChem BioAssay (Tox21)
